A selection: hits, their analogues and other compounds. The true share with any hit is near 14%.
Giardia FBPA inh: qHTS Assay for Inhibitors of Fructose-1,6-bisphosphate Aldolase from Giardia Lamblia. A8B2U2. purified Giardia FBPA. Potency, µM (series often up to 59.6 µM), for the others: top-dose activity, negative = inhibition, actives largely listed as inhibitors. actives 0.71% (n = 290,000); further: potency means the concentration at half of the fitted maximal effect; nearly all actives have a fitted effect of over 55% in size
Target sequence (A8B2U2 whole entry, looked up): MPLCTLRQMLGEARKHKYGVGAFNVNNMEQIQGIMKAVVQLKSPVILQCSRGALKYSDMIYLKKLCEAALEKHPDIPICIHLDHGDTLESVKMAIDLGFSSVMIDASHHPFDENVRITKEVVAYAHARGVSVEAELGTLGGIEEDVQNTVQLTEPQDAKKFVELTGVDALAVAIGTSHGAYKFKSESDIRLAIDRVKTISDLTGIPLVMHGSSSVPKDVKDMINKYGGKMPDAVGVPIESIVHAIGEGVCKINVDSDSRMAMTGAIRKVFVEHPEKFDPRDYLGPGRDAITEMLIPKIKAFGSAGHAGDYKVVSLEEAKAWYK
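40 nM FBPA preincubated 10 min at RT with compound (up to 57.5 uM final), then substrate plus GAPDH/TPI/NAD/arsenate coupling and diaphorase/resazurin added. Fluorescence read after 20 min at RT, 525/598 nm.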
Sm TGR inh: qHTS Assay for the Inhibitors of Schistosoma Mansoni Peroxiredoxins; Schistosoma mansoni thioredoxin glutathione reductase (TGR), Q962Y6; purified TGR, DTNB reduction, TNB absorbance 405 nm; Potency, µM (highest dose often 114 µM), inactives show top-dose activity change, negative = inhibition, actives largely listed as inhibitors; actives 3% (n = 360,000); further: potency means the concentration at half of the fitted maximal effect; nearly all actives have a fitted effect of over 60% in size
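Kinetic colorimetric format: TGR-catalysed, NADPH-driven DTNB reduction monitored via TNB absorbance. Enzyme dispensed at 20 nM; compound exposure 15 min at room temperature before reaction start.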
HCMV inh: qHTS Assay for inhibitors of the human cytomegalovirus (HCMV); activity change, negative = inhibition, % at 57.5 µM; AID 1259415, 2018; HFF cells, HCMV-luciferase reporter, 72 h; stronger effect = lower value; actives 4.5% (n = 410,000); in the data active means activity change below about -60%; inconclusive means no clear call, values can overlap the other calls; inactive means above about -39%
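Human foreskin fibroblasts infected with luciferase-reporter HCMV at MOI 1 PFU/cell, compounds at two doses. Luciferase measured 72 h post infection; normalized to buffer-only basal and Salinomycin (10uM) controls.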
Pf growth 48h: Primary qHTS for delayed death inhibitors of the malarial parasite plastid, 48 hour incubation | P. falciparum luciferase growth in erythrocytes, 48 h | Potency, µM (series often up to 28.7 µM), for inactives: top-dose activity change, negative = inhibition, actives largely listed as inhibitors | actives 5.9% (n = 310,000); further: potency means the concentration at half of the fitted maximal effect
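Firefly luciferase activity from engineered P. falciparum reports growth; inhibitors lower the luminescent signal. Cultures contained 2% hematocrit erythrocytes at 0.1% final parasitemia.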
Pf growth 96h: Primary qHTS for delayed death inhibitors of the malarial parasite plastid, 96 hour incubation | P. falciparum luciferase reporter growth, 96 h | Potency, µM (doses to about 28.7 µM), for the others: top-dose activity change, negative = inhibition, hits mostly inhibitors | actives 6.9% (n = 320,000) | AID 504834, 2011; further: potency means the concentration at half of the fitted maximal effect
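Cell-based qHTS: luciferase-tagged P. falciparum in erythrocytes (2% hematocrit, 0.05% parasitemia final) incubated with compounds for 96 hours, 37 C, 5% CO2; luciferase detection reagent then added and luminescence measured.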
* marks the source's active call; other numbers are inactive results; ? = inconclusive; . = no result shown. Unless noted, the call rests on the fitted dose curve; in most records, active means well fitted curve in the direction sought with a large enough effect; inconclusive means small, poorly fitted or top-dose-only effect, or another doubt; inactive means no such curve, though single readings can be large; an effect the other way counts as inactive or inconclusive. On the % scale 0 is the no-effect control and ±100 the full control effect.

SMILES | Giardia FBPA inh | Sm TGR inh | HCMV inh | Pf growth 48h | Pf growth 96h
CCc1nnc(SCC(=O)Nc2cccc(C(F)(F)F)c2)c2cc3oc(C)cc3n12 | . | -3% | -39 | . | .
CCOC(=O)c1ccc2c(c1)N(Cc1cccc(C(F)(F)F)c1)C(=O)c1ccccc1S2(=O)=O | . | 8% | -22 | . | .
O=C(CCC1N=C2c3ccccc3N=C(SCC(=O)Nc3ccc(F)cc3)N2C1=O)NCc1cccs1 (centres undefined) | . | 3% | -80* | . | .
O=C(c1ccc(F)cc1)C(CCCCCC(CN1CCOCC1)C(=O)c1ccc(F)cc1)CN1CCOCC1 (centres undefined) | -14% | -32% | -21 | ? | 9.3µM*
CCC(=O)Nc1ccccc1Sc1ncnc2scc(-c3ccccc3)c12 | 12% | -1% | -7 | 13µM* | 4.7µM*
Nc1ccc2nc(-c3ccc(Cl)cc3)[nH]c2c1 | -22% | -2% | 217 | . | ?
CCCOc1ccc(N2C(=O)CC(SCC(N)C(=O)OCC)C2=O)cc1 (centres undefined) | ? | ? | 31 | ? | ?
COc1ccc(C(=O)N[C@H](C(=O)OCCCOC(=O)[C@@H](NC(=O)c2ccc(OC)cc2)C(C)C)C(C)C)cc1 | . | . | -13 | . | .
COc1ccc(CC(NC(C)=O)C(=O)NC2CCN(C(=O)Nc3ccccc3Cl)CC2)cc1OC (centres undefined) | 0% | 2% | 52 | . | 83%
COC(=O)CSc1nnc(-c2ccncc2)o1 | 3% | -2% | 28 | 4% | .
O=C(O)Cc1csc(Nc2cccc(Cl)c2)n1 | 3% | -26% | -9 | 37% | 13µM*
O=C(NCc1cccnc1)C1C2C=CC(C2)C1C(=O)Nc1cccc(C(F)(F)F)c1 (centres undefined) | . | . | -34 | . | .
O=C(NCC(c1cccnc1)N1CCc2ccccc2C1)C(=O)Nc1ccc(F)cc1F (centres undefined) | . | -9% | 1 | . | .
Cc1[nH]c2ccccc2c1C(=O)COC(=O)c1c(-c2ccccc2Cl)noc1C | -4% | -5% | -74* | ? | ?
Cc1c(Cl)ccc(S(=O)(=O)NCCN2CCOCC2)c1Cl | 9% | 57% | -4 | 0.13µM* | -3%
O=C(c1cccs1)[C@@H]1[C@@H]2C(=O)N(Cc3ccc4c(c3)OCO4)C(=O)[C@@H]2C2c3ccccc3C=CN21 (some centres undefined) | ? | ? | . | ? | 10µM*
Cc1ccc(C)n1C1C(=O)N(C)c2c(F)cccc21 (centres undefined) | . | . | 1 | . | .
Cc1ccccc1CN(c1ccc(C(=O)NCc2ccccn2)cc1)S(C)(=O)=O | 8% | . | -38 | 1% | 20%
C=CCn1c(O)c(C(C)=NCCN2CCCCC2)c(=O)[nH]c1=O | -3% | 14µM* | 55 | . | 8%
CCCc1ccc(-c2cc(NC(=O)Cc3c[nH]c4ccccc34)ccc2Nc2cccnc2)cc1 | . | . | 59 | . | .
CCOC(=O)c1c(S(=O)(=O)NCC(=O)Nc2cc(C)ccc2OC)c(C)n(C)c1C | . | -12% | 11 | -9% | 9.3µM*
O=C(/C=C/c1ccncc1)c1ccc2c(c1)OCCO2 | 0% | 45µM* | 26 | -1% | ?
Cc1cc(C)c2cc(CN(Cc3cccnc3)C(=O)c3ccc(F)cc3)c(Cl)nc2c1 | 3% | 13% | -16 | 1.5µM* | ?
Cc1cc(Cl)ccc1OCC(=O)NCC(c1cccs1)N1CCOCC1 (centres undefined) | . | 0% | -72* | 13µM* | ?

Bioassay records (PubChem BioAssay)
